Test results reported in the supplement of paper PMC11006884.
About 6,500 targets were measured; listed, in parts, are those with a hit and a random draw of the rest. About 2% of all pairs of compound and target were hits.

Compound: COC(=O)C#Cc1ccccc1 [methyl 3-phenylpropiolate]
Test: log2 ratio of iodoacetamide-alkyne labeling of the cysteine site, DMSO over compound (competition); higher = stronger covalent engagement of the cysteine by the compound, active = 1 or more
Conditions: 500 µM; treatment time 1 h; system: HEK293T cell lysate
Method in brief: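 For each cysteine, the log2 competition ratio is mean control-channel reporter intensity over mean compound-channel reporter intensity. HEK293T lysate (2 mg/mL) was exposed to vehicle or electrophile (500 µM, 1 h, ambient temperature), labelled with iodoacetamide alkyne (1 h), clicked to sCIP-TMT reagents, digested overnight with trypsin at 37 °C, streptavidin-enriched and analysed by Orbitrap Eclipse LC-MS/MS with FAIMS and FragPipe. Cysteines quantified in only one of three replicates, each with duplicate channels, were excluded.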

Chain of UniProt O43149 (O43149 whole entry, looked up): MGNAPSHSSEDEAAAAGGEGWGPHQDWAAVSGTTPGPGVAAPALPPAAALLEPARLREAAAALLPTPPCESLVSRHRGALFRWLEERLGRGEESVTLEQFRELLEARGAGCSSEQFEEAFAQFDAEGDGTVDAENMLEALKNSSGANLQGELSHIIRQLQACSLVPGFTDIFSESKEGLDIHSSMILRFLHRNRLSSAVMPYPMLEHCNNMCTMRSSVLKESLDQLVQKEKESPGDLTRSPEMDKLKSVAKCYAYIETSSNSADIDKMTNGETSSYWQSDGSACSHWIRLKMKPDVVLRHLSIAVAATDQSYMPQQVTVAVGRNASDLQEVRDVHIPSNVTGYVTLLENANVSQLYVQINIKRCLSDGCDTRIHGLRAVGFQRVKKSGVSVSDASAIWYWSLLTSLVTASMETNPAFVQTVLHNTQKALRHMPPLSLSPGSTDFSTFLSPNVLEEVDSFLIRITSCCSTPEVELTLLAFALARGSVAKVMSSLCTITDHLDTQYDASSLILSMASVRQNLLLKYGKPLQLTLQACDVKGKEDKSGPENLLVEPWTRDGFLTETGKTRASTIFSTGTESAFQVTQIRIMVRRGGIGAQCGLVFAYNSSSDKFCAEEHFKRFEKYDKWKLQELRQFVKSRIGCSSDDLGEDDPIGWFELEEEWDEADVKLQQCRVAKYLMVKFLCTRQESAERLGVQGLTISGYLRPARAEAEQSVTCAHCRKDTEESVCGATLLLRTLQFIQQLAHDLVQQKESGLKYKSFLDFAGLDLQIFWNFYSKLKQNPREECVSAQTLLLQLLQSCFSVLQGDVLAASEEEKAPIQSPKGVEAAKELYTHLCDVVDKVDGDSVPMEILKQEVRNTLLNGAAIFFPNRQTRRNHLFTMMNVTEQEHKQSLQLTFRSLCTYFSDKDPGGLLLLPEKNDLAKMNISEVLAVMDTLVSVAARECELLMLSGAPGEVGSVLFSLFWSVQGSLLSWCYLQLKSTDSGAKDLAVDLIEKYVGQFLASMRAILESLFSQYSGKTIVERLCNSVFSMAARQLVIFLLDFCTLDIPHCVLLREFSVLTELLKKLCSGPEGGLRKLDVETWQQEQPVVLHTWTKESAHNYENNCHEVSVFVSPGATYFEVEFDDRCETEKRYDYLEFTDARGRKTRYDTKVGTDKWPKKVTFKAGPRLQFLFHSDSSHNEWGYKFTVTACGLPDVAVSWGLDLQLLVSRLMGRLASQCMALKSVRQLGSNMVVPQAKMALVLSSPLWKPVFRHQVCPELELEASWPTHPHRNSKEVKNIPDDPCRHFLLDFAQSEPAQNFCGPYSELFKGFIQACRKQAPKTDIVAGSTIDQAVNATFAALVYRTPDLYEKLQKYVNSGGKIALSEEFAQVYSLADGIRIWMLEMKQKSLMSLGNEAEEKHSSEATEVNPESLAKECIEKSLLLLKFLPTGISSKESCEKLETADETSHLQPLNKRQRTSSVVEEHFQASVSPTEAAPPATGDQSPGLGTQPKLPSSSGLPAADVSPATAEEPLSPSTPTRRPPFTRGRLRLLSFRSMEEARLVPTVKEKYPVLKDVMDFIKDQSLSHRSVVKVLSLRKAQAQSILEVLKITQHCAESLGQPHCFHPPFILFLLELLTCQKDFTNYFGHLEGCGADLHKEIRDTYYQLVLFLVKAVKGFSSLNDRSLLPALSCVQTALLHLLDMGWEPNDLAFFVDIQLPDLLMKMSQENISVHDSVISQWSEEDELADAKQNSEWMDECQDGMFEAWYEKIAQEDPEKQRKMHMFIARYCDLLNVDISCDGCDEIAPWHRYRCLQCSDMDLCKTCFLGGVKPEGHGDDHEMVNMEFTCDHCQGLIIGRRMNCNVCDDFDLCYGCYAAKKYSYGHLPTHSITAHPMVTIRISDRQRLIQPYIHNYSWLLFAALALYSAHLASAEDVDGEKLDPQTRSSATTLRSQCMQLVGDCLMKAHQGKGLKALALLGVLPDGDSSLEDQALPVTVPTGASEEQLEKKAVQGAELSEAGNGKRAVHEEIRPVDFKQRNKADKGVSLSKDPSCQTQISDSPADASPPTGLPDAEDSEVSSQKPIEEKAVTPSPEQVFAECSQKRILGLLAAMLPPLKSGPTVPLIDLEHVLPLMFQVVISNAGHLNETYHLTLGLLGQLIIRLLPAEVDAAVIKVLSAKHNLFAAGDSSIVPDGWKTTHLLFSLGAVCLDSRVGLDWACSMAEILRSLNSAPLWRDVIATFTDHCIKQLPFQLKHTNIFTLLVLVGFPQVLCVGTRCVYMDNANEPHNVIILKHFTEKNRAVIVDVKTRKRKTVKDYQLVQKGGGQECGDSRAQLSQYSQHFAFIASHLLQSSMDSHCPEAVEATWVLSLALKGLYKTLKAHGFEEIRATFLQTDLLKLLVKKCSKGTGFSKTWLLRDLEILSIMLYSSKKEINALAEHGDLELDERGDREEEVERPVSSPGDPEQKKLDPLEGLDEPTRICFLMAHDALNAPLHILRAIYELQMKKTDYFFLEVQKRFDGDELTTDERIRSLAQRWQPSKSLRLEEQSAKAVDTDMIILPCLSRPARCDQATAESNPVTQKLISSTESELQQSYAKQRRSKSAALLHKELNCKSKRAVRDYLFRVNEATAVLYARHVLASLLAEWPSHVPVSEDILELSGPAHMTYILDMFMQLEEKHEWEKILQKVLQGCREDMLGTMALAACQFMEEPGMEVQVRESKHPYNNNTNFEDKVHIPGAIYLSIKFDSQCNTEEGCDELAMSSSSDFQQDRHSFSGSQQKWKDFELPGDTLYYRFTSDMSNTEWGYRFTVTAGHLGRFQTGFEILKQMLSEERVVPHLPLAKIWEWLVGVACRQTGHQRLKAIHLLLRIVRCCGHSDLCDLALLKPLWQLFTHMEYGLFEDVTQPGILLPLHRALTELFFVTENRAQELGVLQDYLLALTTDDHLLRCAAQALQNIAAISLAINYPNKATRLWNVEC
Chain of UniProt O94762 (O94762 whole entry, looked up): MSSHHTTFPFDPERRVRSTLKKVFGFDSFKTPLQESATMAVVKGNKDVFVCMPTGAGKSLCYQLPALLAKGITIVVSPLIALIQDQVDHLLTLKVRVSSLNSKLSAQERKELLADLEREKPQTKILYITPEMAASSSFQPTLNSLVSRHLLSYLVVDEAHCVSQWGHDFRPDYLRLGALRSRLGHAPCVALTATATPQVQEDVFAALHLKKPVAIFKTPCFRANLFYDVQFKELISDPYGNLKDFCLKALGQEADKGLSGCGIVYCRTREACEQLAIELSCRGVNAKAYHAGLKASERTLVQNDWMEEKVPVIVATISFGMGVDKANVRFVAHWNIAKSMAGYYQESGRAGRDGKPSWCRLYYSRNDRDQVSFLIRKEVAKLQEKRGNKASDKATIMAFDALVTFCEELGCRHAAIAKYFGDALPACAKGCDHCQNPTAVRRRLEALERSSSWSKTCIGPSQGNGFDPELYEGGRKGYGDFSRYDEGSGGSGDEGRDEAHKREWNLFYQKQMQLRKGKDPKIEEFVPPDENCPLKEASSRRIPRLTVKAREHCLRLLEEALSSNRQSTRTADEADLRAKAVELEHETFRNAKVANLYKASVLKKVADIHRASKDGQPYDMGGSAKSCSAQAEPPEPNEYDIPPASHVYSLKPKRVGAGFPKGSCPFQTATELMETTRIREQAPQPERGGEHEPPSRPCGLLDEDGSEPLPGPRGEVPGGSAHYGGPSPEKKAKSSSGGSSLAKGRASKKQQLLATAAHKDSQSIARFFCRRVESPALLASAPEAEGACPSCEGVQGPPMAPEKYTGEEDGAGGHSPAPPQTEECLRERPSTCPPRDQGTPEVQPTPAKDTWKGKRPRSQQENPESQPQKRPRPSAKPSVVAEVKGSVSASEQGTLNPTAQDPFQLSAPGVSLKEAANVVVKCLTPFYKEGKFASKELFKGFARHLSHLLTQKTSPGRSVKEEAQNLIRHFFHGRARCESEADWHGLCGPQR
Chain of UniProt O00178 (O00178 whole entry, looked up): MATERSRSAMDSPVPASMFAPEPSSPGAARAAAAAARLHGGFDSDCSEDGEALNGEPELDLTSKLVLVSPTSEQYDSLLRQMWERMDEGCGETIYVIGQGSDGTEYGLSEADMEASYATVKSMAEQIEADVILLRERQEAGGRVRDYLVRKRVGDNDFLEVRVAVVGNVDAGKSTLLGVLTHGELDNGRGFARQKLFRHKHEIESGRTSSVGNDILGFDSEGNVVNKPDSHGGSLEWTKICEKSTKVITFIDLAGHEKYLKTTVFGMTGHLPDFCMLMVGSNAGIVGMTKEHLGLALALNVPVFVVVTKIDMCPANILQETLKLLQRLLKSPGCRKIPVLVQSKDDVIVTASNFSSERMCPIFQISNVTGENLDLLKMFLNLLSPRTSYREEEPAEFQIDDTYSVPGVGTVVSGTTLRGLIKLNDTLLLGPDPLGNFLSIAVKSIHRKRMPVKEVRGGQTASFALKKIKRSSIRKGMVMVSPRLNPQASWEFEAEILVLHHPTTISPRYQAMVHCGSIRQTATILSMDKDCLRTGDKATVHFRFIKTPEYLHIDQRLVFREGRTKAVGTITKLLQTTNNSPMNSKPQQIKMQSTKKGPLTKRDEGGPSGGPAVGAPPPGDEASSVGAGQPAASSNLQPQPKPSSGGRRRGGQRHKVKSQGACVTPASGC
Chain of UniProt O60832 (O60832 whole entry): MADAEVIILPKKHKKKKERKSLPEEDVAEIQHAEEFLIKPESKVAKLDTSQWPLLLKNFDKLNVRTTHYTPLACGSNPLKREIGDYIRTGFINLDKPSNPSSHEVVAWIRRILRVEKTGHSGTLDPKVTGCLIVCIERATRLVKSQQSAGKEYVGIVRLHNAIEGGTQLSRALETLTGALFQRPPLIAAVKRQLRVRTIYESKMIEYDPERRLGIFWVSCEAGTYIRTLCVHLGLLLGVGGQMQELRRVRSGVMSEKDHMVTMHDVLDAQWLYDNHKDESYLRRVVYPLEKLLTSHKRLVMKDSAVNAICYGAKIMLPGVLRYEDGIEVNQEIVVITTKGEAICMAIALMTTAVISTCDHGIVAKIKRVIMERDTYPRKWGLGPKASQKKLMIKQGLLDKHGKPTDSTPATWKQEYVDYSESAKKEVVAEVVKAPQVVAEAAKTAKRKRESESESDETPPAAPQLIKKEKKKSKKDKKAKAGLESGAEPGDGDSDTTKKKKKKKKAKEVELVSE

Target | log2 ratio of iodoacetamide-alkyne labeling
FANCG C417 (UniProt O15287) | 0.36 (inactive)
UniProt O43598_C26 | 0.038 (inactive)
AKAP8 C275 (UniProt O43823) | 1.06 (active)
HTATSF1 C462 (UniProt O43719) | 1.14 (active)
UniProt O00567_C52 | 0.482 (inactive)
SF3B1 C1035 (UniProt O75533) | 0.375 (inactive)
PCF11 C1534 (UniProt O94913) | 0.259 (inactive)
UTP20 C2058 (UniProt O75691) | 0.539 (inactive)
AP3D1 C137 (UniProt O14617) | 0.262 (inactive)
NVL C626 (UniProt O15381) | 0.651 (inactive)
PFAS C270 (UniProt O15067) | 0.115 (inactive)
WASL C431 (UniProt O00401) | 1.06 (active)
DVL2 C412 (UniProt O14641) | 0.134 (inactive)
UniProt O60232_C56 | 0.126 (inactive)
RECQL5 C664 (UniProt O94762) | 1.47 (active)
EIF5B C853 (UniProt O60841) | 1 (active)
NPM3 C105 (UniProt O75607) | 0.636 (inactive)
TRIM24 C81 (UniProt O15164) | 0.0661 (inactive)
TBC1D4 C1277 (UniProt O60343) | 0.374 (inactive)
GEMIN2 C63 (UniProt O14893) | 0.211 (inactive)

Target | log2 ratio of iodoacetamide-alkyne labeling
TMEM189 C22 (UniProt A5PLL7) | 1.52 (active)
IPO5 C750 (UniProt O00410) | 0.168 (inactive)
PSIP1 C204 (UniProt O75475) | 0.31 (inactive)
FLNB C2556 (UniProt O75369) | 0.079 (inactive)
GTPBP1 C669 (UniProt O00178) | 1.13 (active)
EIF3G C139 (UniProt O75821) | 0.259 (inactive)
DKC1 C74 (UniProt O60832) | 0.427 (inactive)
PFAS C606 (UniProt O15067) | 1.53 (active)
ZZEF1 C2466 (UniProt O43149) | -0.132 (inactive)
UniProt O95071_C2267 | 0.736 (inactive)
SASH1 C406 (UniProt O94885) | 1.19 (active)
OFD1 C581 (UniProt O75665) | 0.478 (inactive)
WDR46 C456 (UniProt O15213) | 0.493 (inactive)
POLRMT C925 (UniProt O00411) | -0.0567 (inactive)
ARHGEF11 C1166 (UniProt O15085) | 0.618 (inactive)
PRPF6 C698 (UniProt O94906) | 0.0824 (inactive)
PGP C297 (UniProt A6NDG6) | 1.17 (active)
UniProt O75528_C7 | 1.05 (active)
PMPCB C419 (UniProt O75439) | 0.112 (inactive)
